From PubChem BioAssay
An excerpt weighted towards active compounds, which were near 0.65% of everything screened.
RN4220 kill = S. aureus RN4220 growth inhibition | OD600, 16 h | inhibition, % (no concentration beside the values) | hit rate 0.33% among 330,000; in the data active = inhibition above about 85%
BJeLR viability = kills HRASV12-expressing BJeLR cells; inhibition, % (test concentration not listed); hit rate 0.17% among 300,000; BJeLR (HRASV12) viability, CellTiter-Glo ATP luminescence, 48 h; in the data active = inhibition above about 50%
Sa ugtP lethal = compounds lethal to S. aureus RN4220 ugtP deletion mutant | OD600 growth, 16 h | growth inhibition, % (concentration not given with the values) | hit rate 0.54% among 330,000; in the data active = growth inhibition above about 68%
Of the large screens only hits and unclear results are named; the others gave an inactive call; ! = not active in a repeat.

CCCn1c(=O)c(C(=O)Nc2ncccc2O)c(O)c2ccccc21	none
O=c1ccc2ccc(Oc3ccc([N+](=O)[O-])cc3Cl)cc2o1	none (no result: BJeLR viability)
Cc1cccc(-c2cc3c(N=O)c4ccccc4c-3n[nH]2)c1	none (no result: RN4220 kill, Sa ugtP lethal)
CC(C)(C)c1ccc(NC(=O)CSc2n[nH]c(=O)n2-c2cccnc2)cc1	none
COc1cc(/C=C2\SC(=S)N(NS(=O)(=O)c3ccccc3)C2=O)ccc1O	none
Cc1[nH]n(-c2ccccc2)c(=O)c1C=NNc1nncc(-c2ccccc2)n1	RN4220 kill 96, Sa ugtP lethal 98 (no result: BJeLR viability)
CNC(=O)c1ccc(S(=O)(=O)c2ccc(Cl)cc2)c(NC(C)=O)c1	none
CN(C)CCCNC(=O)C(=O)Nc1cc2c3c(c1)CC(=O)N3CCC2	none
COc1ccc(OC)c2c1C(=O)C(Cl)=C(Cl)C2=O	BJeLR viability 91 (no result: RN4220 kill, Sa ugtP lethal)
c1ccc(-c2nnc(SCC3CCCO3)nc2-c2ccccc2)cc1 (stereo not given)	none
Cc1nc(SCC(=O)Nc2c(C)n(C)n(-c3ccccc3)c2=O)c2cnn(-c3ccccc3)c2n1	none (no result: BJeLR viability)
CCCCCn1c(=O)c(C(=O)Nc2ccccc2S(N)(=O)=O)c(O)c2ccccc21	RN4220 kill 100, Sa ugtP lethal 100
CCc1ccc(OCC(O)CN2CCC(CN3C(=O)c4cccc5cccc(c45)C3=O)CC2)cc1 (stereo not given)	Sa ugtP lethal 85
CC1CCC(C(C)C)C(OC(=O)Cn2c(COc3ccccc3)[n+](C)c3ccccc32)C1 (stereo not given)	RN4220 kill 101, Sa ugtP lethal 100
CC1(C)CC(=O)C2=C(C1)Nc1cc3c(cc1C2c1ccc(F)cc1)OCO3 (stereo not given)	none
CCc1nnc(NC(=O)c2nn(-c3ccccc3)nc2C)s1	none
CCOC(=O)N=Nc1c2ccccc2c2nc3no[nH]c3nc12	RN4220 kill 100, BJeLR viability 54, Sa ugtP lethal 100
COc1ccc(C(=O)/C=C2\Sc3ccccc3N2C)cc1	none
Cc1nc(-c2ccc(NC(=O)/C=C\C(=O)O)cc2)cs1	none
CCCCNC(=O)C1CCN(S(=O)(=O)c2c(C)noc2/C=C\c2ccc(OC)cc2)CC1	none
O=C(CN(C(=O)Cn1nnc(-c2ccccc2F)n1)c1cnc2ccccc2c1)NCC1CCCO1 (stereo not given)	none
NC(N)=NC(=O)c1nc(Cl)c(N)nc1N	Sa ugtP lethal 98!
CCN(CC)CCNC(=O)c1ccc(Cl)c(S(=O)(=O)N2CCCCCC2)c1	none
COc1cc(OC)c(C2=NOC(C(=O)NCc3cccs3)C2)cc1Cl (stereo not given)	BJeLR viability 63
CC1CC(C)CN(S(=O)(=O)c2ccc(C(=O)NCCCn3ccnc3)cc2)C1 (stereo not given)	BJeLR viability 109
c1ccc(Nc2scc(-c3ccccc3)[n+]2Cc2ccco2)cc1	none
O=C(Nc1nnc(C(F)(F)F)s1)c1ccc(Br)s1	Sa ugtP lethal 80.6
Cc1cc(N2C(=O)C(O)=C(C(=O)c3cc4ccccc4o3)C2c2cccc(Br)c2)no1 (stereo not given)	RN4220 kill 100.4, Sa ugtP lethal 100.2
CN(C)c1ccc2nc3ccc(=[N+](C)C)cc-3sc2c1	none (no result: BJeLR viability)
COc1ccc(C(=O)NCCc2nnc3ccc(SCC(=O)N4CCCCC4)nn23)cc1	none
CCn1cc(C(=O)O)c(=O)c2cnc(N3CCN(C(=S)NC(=O)c4ccc(Cl)cc4Cl)CC3)nc21	none
Cc1cc(C)c2c(c1)cc(C)c1nnc(SCC(=O)Nc3ccccc3N3CCOCC3)n12	none
FC(F)(F)c1nnc2c(Sc3ccc(Cl)cc3)nc3ccccc3n12	BJeLR viability 59
O=C(O)c1ccc(NN=Cc2ccc(C(F)(F)F)cc2)cc1	none (no result: BJeLR viability)
O=C(Nc1nc(-c2cccs2)c(C(=O)C(F)(F)F)s1)c1ccco1	none
CC1CCC(C(C)C)C(OC(=O)CSc2nc(N)cc(=O)[nH]2)C1 (stereo not given)	none
CCC(NC(=O)c1ccccc1NC(=O)c1ccco1)C(=O)O (stereo not given)	none (no result: BJeLR viability)
N#C/C(=N\Nc1cccc(Cl)c1)C(=O)c1ccccc1	none (no result: RN4220 kill, Sa ugtP lethal)
CC(CCc1oc2ccc(Cl)cc2c1-c1ccc(C)o1)=NO	Sa ugtP lethal 87 (no result: BJeLR viability)
COc1cccc(-c2coc3cc4oc(=O)c(CCC(=O)O)c(C)c4cc23)c1	none
COc1ccc(C(CNC(=O)C2COc3ccccc3O2)N2CCCC2)cc1 (stereo not given)	none (no result: BJeLR viability)
COc1cccc(NC(=O)n2ncc3c(C)cccc32)c1	BJeLR viability 54
CCCCC(NC(=O)Cc1c(C)c2cc3c(-c4ccccc4)coc3c(C)c2oc1=O)C(=O)O (stereo not given)	RN4220 kill 98, Sa ugtP lethal 100
COc1ccc(C2=Nc3nc(-c4ccccc4)cn3C(c3ccc(OC)cc3)C2)cc1 (stereo not given)	Sa ugtP lethal 85
Cc1c(/C=N/Nc2nc3ccccc3[nH]2)c2ccccc2n1C	BJeLR viability 65 (no result: RN4220 kill, Sa ugtP lethal)
CCC(C)[C@H](NC(=O)OC(C)(C)C)C(=O)N/N=C/c1ccc2nccnc2c1 (stereo not given in full)	none (no result: RN4220 kill, Sa ugtP lethal)
Cc1ccccc1NC(=O)CSC(N)=O	none
CCOC(=O)Cn1cc(/C=C/[N+](=O)[O-])c2ccccc21	none
Cc1ccc2[nH]cc(C(=O)CCl)c2c1	BJeLR viability 54
O=C1C=C(c2cc3ccccc3s2)CC(c2ccc3c(c2)OCO3)C1 (stereo not given)	none (no result: BJeLR viability)
O=C(Nc1ccc(Cl)cc1)Nc1ccccc1Sc1ncc([N+](=O)[O-])s1	none (no result: RN4220 kill, Sa ugtP lethal)
COc1ccc(C2CC(c3ccccc3)=NN2C(=O)CCC(=O)O)cc1 (stereo not given)	none (no result: RN4220 kill, Sa ugtP lethal)
Cc1[nH]c2ccccc2c1/C=N/NC(=S)NC(C)C	none (no result: RN4220 kill, Sa ugtP lethal)
COCc1cc(Sc2c(Cl)cccc2Cl)nc(-c2ccccc2)n1	Sa ugtP lethal 85
COc1ccc(C(=O)Nc2nc(CC(=O)NCCc3ccccc3)cs2)cc1	none
C/C(=N\Nc1nc2ccccc2[nH]1)c1ccccn1	BJeLR viability 74 (no result: RN4220 kill, Sa ugtP lethal)
COC(=O)c1ccc(C)c(NC(=O)Cn2cnc3ccccc3c2=O)c1	none
O=C(Nc1nc(-c2cccs2)c(C(=O)C(F)(F)F)s1)c1ccccc1	RN4220 kill 88
COc1ccc(-[n+]2c(C)cc(/C=C3\Sc4ccccc4N3C)cc2C)cc1	RN4220 kill 100, Sa ugtP lethal 100
CCOC(=O)C1=C(C)OC(N)=C(C#N)C12C(=O)N(C)c1ccccc12 (stereo not given)	RN4220 kill 91
O=[N+]([O-])c1ccc(N=Nc2ccc(O)cc2O)cc1	RN4220 kill 99, Sa ugtP lethal 98
COc1cccc(/C=C2\SC(=S)N(NS(=O)(=O)c3ccc(C)cc3)C2=O)c1OC	none (no result: RN4220 kill, Sa ugtP lethal)
CSc1ccccc1NC(=O)c1cc(C(C)C)on1	none
Cc1cc(C)nc(-n2nc(C)c3c(C(F)(F)F)cc(=O)[nH]c32)n1	none
Cc1ccc(NC(=O)CN2CCC(C(=O)c3ccc4c(c3)OCCO4)CC2)cc1	none
Cc1cccc(OCC(=O)NNC(=O)CCc2ccccc2)c1	none
CC(C)Nc1cc(C(C)(C)C)nc2c(-c3ccccc3)cnn12	none
CCOC(=O)c1cnn(-c2ncnc3sc4c(c23)CCC4)c1N	none
Oc1cccc2ccc(/C=C/c3ccccc3Br)nc12	RN4220 kill 89.9, Sa ugtP lethal 91.9
COC(=O)CC1=C(C(=O)OC)C2(C(=O)Nc3c(C)cccc32)C(C#N)=C(N)O1 (stereo not given)	RN4220 kill 97, Sa ugtP lethal 95
COc1ccc2c(c1)C(C)=CC(C)(C)N2S(=O)(=O)c1ccc(Br)cc1	Sa ugtP lethal 86
COC(=O)C1=C(C)OC(N)=C(C#N)C12C(=O)Nc1ccccc12 (stereo not given)	none
CCC(C)(C)c1ccc(Oc2cccc(C(=O)O)c2)cc1	none
COc1ccc(CCNC(=O)CSc2nc3ccccc3c3nc(CCN4CCCCC4)nn23)cc1OC	none
